# High-throughput results: PubChem BioAssay, National Center for Advancing Translational Sciences (NCATS)
# Sampled rows, rich in hits. Any-hit rate of the full collection: about 13%.
# Pf growth 96h = inhibits malaria parasite growth, 96 h | Potency, µM (series often up to 28.7 µM), without a hit: at the top dose activity change, negative = inhibition, actives largely listed as inhibitors | P. falciparum luciferase reporter growth, 96 h | 6.9% of 320,000 active; also: potency is read from the fitted curve at half-maximal effect
#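 Delayed-death screen, second-generation endpoint: infected erythrocytes, 2% hematocrit, 0.05% parasitemia final; 96 hours at 37 C, 5% CO2; luciferase detection reagent; luminescence decrease equals reduced growth.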
# HCV inhibitor = HCV inhibition | Potency, µM (doses to about 41.8 µM), without a hit: at the top dose activity change, negative = inhibition, actives largely listed as inhibitors | Huh7.5.1 HCVcc-Cre infection, luciferase reporter, 44 h | AID 651820 | 3.4% of 340,000 active; also: potency is read from the fitted curve at half-maximal effect
#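 Whole-lifecycle infectious HCVcc-Cre system; cells 1,000/well, compound then virus (~0.5 moi) added 4 h after plating, 44 h culture. Luciferase read 15 sec following 15 min substrate incubation, room temp.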
# HCMV inh = human cytomegalovirus inhibition; HFF cells, HCMV-luciferase reporter, 72 h; hits give low values; activity change, negative = inhibition, % at 57.5 µM; 4.5% of 410,000 active; in the data active = activity change below about -60%; inconclusive = no clear call, values can overlap the other calls; inactive = above about -39%
#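 Luciferase read-out from HCMV-luciferase-infected HFFs (MOI 1 PFU/cell) 72 h post infection at 37C; compounds added after 16 h cell attachment; activity normalized between buffer-only basal and Salinomycin (10uM) inhibitor controls.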
# Pf growth 48h = P. falciparum growth inhibition at 48 hours (one generation); P. falciparum luciferase growth in erythrocytes, 48 h; Potency, µM (doses to about 28.7 µM), for the others: at the highest dose activity change, negative = inhibition, most hits filed as inhibitors; 5.9% of 310,000 active; AID 504832; also: potency is read from the fitted curve at half-maximal effect
#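 Luminescence readout; reporter = integrated firefly luciferase in P. falciparum. RBC culture at 2% hematocrit, 0.1% parasitemia final, 37 C/5% CO2; decreased signal taken as growth inhibition.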
# The depositor's hits bear a star; ? = inconclusive; . = no result given; [ ] = remark or other dose. Unless noted, calls follow the shape of the dose curve; as a rule, active = well fitted inhibition curve with a large enough effect; inconclusive = small, poorly fitted or top-dose-only effect, or another doubt; inactive = no such curve, though single readings can be large or run the other way. % is scaled to controls: 0 for no effect and ±100 for the full control effect.
SMILES,Pf growth 96h,HCV inhibitor,HCMV inh,Pf growth 48h
O=C(N[C@@H](Cc1ccccc1)C(=O)CCl)OCc1ccccc1,23.7%,?,-90.0*,1.5%
O=C(c1cc(-c2ccccc2Cl)nc2ccccc12)N1CCOCC1,0.37µM*,.,118.1,-7.0%
Cc1ccc(-c2cnc(NCc3c(F)cccc3Cl)n2C)cc1,.,.,-23.0,.
Cc1ccc2cc(CN(C(=O)c3cccc(Cl)c3)c3ccccc3)c(=O)[nH]c2c1,.,.,11.1,.
Cc1cccc(-c2nc(CN3CCCC(C(=O)NCCc4ccc(Cl)cc4)C3)c(C)o2)c1 (stereo not drawn),.,.,-15.7,.
Cc1ccc(Sc2c(C=O)c3ccccc3n2C)cc1,0.0%,11.2µM*,-91.1*,-25.8%
CCN(CC)CCCNC(=O)c1ccc(Cn2c(SCc3ccccc3)nc3cccnc32)cc1,.,.,16.7,.
COc1ccc(CN2C(=O)c3cccnc3C2=O)cc1S(=O)(=O)N1CCCCC1,22.6%,26.5%,16.3,-1.7%
C#CCOc1ccccc1/C=N/NC(=O)c1ccccc1OCc1ccccc1,10.4µM*,?,?,?
CCN1C(N(C)CCc2cccs2)=N[C@@H](c2ccccc2)C(C(=O)OC)=C1C,?,-4.2%,-25.5,?
COc1ccccc1N(O)C1CC(=O)N(c2ccc(Br)cc2)C1=O (stereo not drawn),16.1%,-2.9%,-23.2,4.1%
Cc1ccc(OCc2nc3ccccc3n2CC(C)C)cc1,.,.,-2.4,.
O=[N+]([O-])c1ccc(C(O)CN2CCN(C/C=C/c3ccccc3)CC2)cc1 (stereo not drawn),4.15µM*,12.6µM*,6.8,7.38µM*
C=CCc1cc(OC)ccc1OCCOCCN1CCc2ccccc2C1,13.1µM*,-18.6%,-39.2,36.9%[5.75 µM]
O=c1cc(-c2ccccc2)n2c(SCc3ccc(Br)cc3)nnc2[nH]1,.,.,-24.6,.
CC1CCCCN1c1nnc(NC(=O)Nc2ccccc2F)s1 (stereo not drawn),.,.,12.0,.
O=C(CCCC(=O)OCC(=O)c1ccc(Cl)cc1)NC1CCCCC1,11.7µM*,19.5%,-12.6,22.9%
CC(C)(C)c1cc(CCC(=O)NCCc2ccccn2)cc(C(C)(C)C)c1O,11.7µM*,?,-38.5,?
N#CC1=C(N)C(C#N)(C#N)[C@H](c2c(F)cccc2F)[C@H]2CC3(CC=C12)OCCO3,78.7%,-6.6%,-106.7*,5.22µM*
COc1cc(OC)c(NC(=O)C2CCN(S(=O)(=O)c3ccc4c(c3)oc(=O)n4C)CC2)cc1Cl,.,.,-0.7,.
CN(C)C(=O)C(=O)c1c(-c2ccccc2)cc2ccccn12,8.8%,9.3%,?,-2.9%
Nc1nonc1-c1nc2ccccc2n1CC(=O)Nc1cccc(C(F)(F)F)c1,.,.,-11.8,.
CCOc1ccc(/C=N/Nc2cc(C)nc(N3CCOCC3)n2)cc1,-20.4%,0.7%,25.2,32.9%
Brc1ccc(-c2csc(-c3c[nH]c4ccccc34)n2)cc1,312.5%,6.31µM*,-10.2,109.6%
Cc1ccc(NS(=O)(=O)c2ccc(NC(=O)N3CCCCC3)cc2)cc1,1.47µM*,?,?,?
SMILES,Pf growth 96h,HCV inhibitor,HCMV inh,Pf growth 48h
CCOCCCNC(=O)C(c1ccccc1)N(Cc1cccs1)C(=O)c1ccc(NC(C)=O)cc1 (stereo not drawn),.,.,-6.6,.
CCCOc1ccc(C2c3c(-c4ccccc4O)n[nH]c3C(=O)N2CCCOCC)cc1OCC (stereo not drawn),.,.,-2.6,.
COc1cccc(/C=N/Nc2ncnc3c2ncn3Cc2ccccc2)c1O,2.33µM*,?,-98.0*,1.85µM*
COc1nc(-c2ccc(C)cc2)ccc1-c1noc(-c2ccc(C(C)(C)C)cc2)n1,.,.,-2.8,.
COc1ccccc1-c1nn2c(=O)cc(CN3CCN(C(=O)/C=C/c4ccccc4)CC3)nc2s1,.,.,17.3,.
COc1ccccc1-c1ccc(Nc2cccc(C(C)=O)c2)nn1,2.3%,7.94µM*,56.9,19.8%
COc1ccccc1CNCC(=O)Nc1cc(S(=O)(=O)N2CCCCC2)ccc1C,.,?,19.6,.
CCC(Sc1nc(C)cc(C)n1)C(=O)Nc1cc(C)on1 (stereo not drawn),?,-7.7%,?,-5.4%
Cc1nnc(SCC(=O)Nc2sc3c(c2C(=O)c2ccccc2)CCCC3)s1,-2.6%,?,-62.0*,2.1%
CCCCNc1cccc2c1S(=O)(=O)N[C@@H](Cc1ccccc1)CO2,.,.,-3.4,.
COc1cc(Cl)c([C@@H]2C[C@H]3CN(c4ccccc4)C(=O)[C@]34CCCN24)cc1OC,?,-9.4%,-2.0,-24.4%
CC(NC(=O)c1ccc(F)cc1)c1nc2ccccc2[nH]1 (stereo not drawn),.,.,-2.9,.
C=CC[C@@H](CC(=O)N(CCO)Cc1ccccc1)C(=O)N[C@H](COC(=O)[C@@H](CC=C)CC(=O)OC(C)(C)C)Cc1c[nH]c2ccccc12,.,11.2µM*,31.8,.
CC(=O)c1ccc(NC(=O)CN(C)S(=O)(=O)c2cnc[nH]2)cc1,.,.,-3.9,.
COc1ccc(CCNC(=O)CCn2c(=O)c3ccccc3n(Cc3ccccc3F)c2=O)cc1OC,.,.,-0.9,.
COc1ccc(C(=O)NCC(=O)N2CCN(c3ccc(F)cc3)CC2)cc1,-9.8%,7.7%,-64.0*,-18.1%
O=C(Cc1ccccc1)N1CCN(C/C=C/c2ccccc2)CC1,3.29µM*,?,3.6,-31.5%
O=C(CCN1CCN(C(c2ccccc2)c2ccccc2)CC1)N/N=C/c1ccc(O)cc1O,5.22µM*,7.94µM*,35.4,?
Cc1c(/C=N/NC(=O)C(NC(=O)c2ccc3c(c2)OCO3)C(C)C)c2ccccc2n1C (stereo not drawn),-14.6%,11.2µM*,-80.2*,-4.0%
CN(C)C(=O)c1ccc(NC(=O)CSc2nnc(-c3ccc4c(c3)OCO4)o2)cc1,?,-4.2%,0.3,0.9%
O=P(O)(O)CN1CCNCCN(CP(=O)(O)O)CCNCC1,.,?,-61.3*,.
O=C(Nc1cnc(N2CCN(c3ccccc3)CC2)c(C(=O)O)c1)c1cccs1,.,.,16.7,.
CCOC(=O)c1c(NC(=O)CSc2nnc(C)s2)sc2c1CCN(C)C2,?,?,23.3,6.57µM*
O=C(c1cc(-c2ccccc2Cl)nc2ccccc12)N1CCN(c2ccccc2O)CC1,4.15µM*,?,-11.9,9.28µM*
COc1cc(CN2CC(=O)N(c3ccccc3Cl)C2=S)cc(OC)c1OC,-4.2%,?,-25.8,5.86µM*
CCOC(=O)c1c(Oc2ccc(OC)cc2)nnc(-c2ccccc2)c1-c1ccccc1,.,.,-17.0,.
